Results taken from PubChem BioAssay AID1159580 (chemical genetic matrix, 2015).
Screen size: about 5,500 compounds; about 2,000 (36%) were called active. Inconclusive results (about 18%) are left out. Cut-off read from the data, not from the text of the source: active = normalized growth mostly below about 0.91 (no sharp cut-off); inconclusive = no clear call, values can overlap the other calls; inactive = mostly above about 0.92. The list shows a part of the results.

Assay: chemical genetic growth profiling, strain panel (AID 1159580);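 note: tested at 20 µM; growth read once vehicle control cultures reached saturation at 30 °C; 1 = growth at the plate median or of vehicle wells; lower values mean less growth of the strain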
Conditions: S. cerevisiae deletion strains, growth OD

Measured: normalized growth

CCOC(=O)C1C(c2ccc(Br)cc2)C(C(=O)OCC)C(O)(C(F)(F)F)NC1(O)C(F)(F)F (stereo unspecified)
inactive: locus YAR019C, strain CDC15, hits give low values 0.999 | locus YBL105C, strain PKC1, hits give low values 0.991 | locus YBR135W, strain CKS1, hits give low values 1 | locus YBR136W, strain MEC1, hits give low values 0.988 | locus YBR160W, strain CDC28, hits give low values 0.999 | locus YDL017W, strain CDC7, hits give low values 0.996 | locus YDL028C, strain MPS1, hits give low values 0.999 | locus YDL101C, strain DUN1, hits give low values 0.99 | locus YDL108W, strain KIN28, hits give low values 1 | locus YDL132W, strain cdc53, hits give low values 0.996 | locus YDL214C, strain PRR2, hits give low values 0.961 | locus YDR052C, strain DBF4, hits give low values 0.994 | locus YDR054C, strain cdc34, hits give low values 0.992 | locus YDR226W, strain ADK1, hits give low values 0.998 | locus YDR477W, strain SNF1, hits give low values 0.994 | locus YER123W, strain YCK3, hits give low values 0.917 | locus YER133W, strain GLC7, hits give low values 0.969 | locus YFL009W, strain cdc4, hits give low values 0.998 | locus YFL029C, strain CAK1, hits give low values 0.994 | locus YFR003C, strain YPI1, hits give low values 0.995 | locus YFR019W, strain FAB1, hits give low values 0.878 | locus YFR028C, strain CDC14, hits give low values 0.995 | locus YGR040W, strain KSS1, hits give low values 0.99 | locus YGR052W, strain FMP48, hits give low values 1 | locus YGR092W, strain DBF2, hits give low values 0.993 | locus YHR030C, strain SLT2, hits give low values 0.941 | locus YHR079C, strain IRE1, hits give low values 0.981 | locus YHR082C, strain KSP1, hits give low values 0.961 | locus YHR205W, strain SCH9, hits give low values 0.91 | locus YIL147C, strain SLN1, hits give low values 0.999 | locus YJL095W, strain BCK1, hits give low values 0.97 | locus YJL128C, strain PBS2, hits give low values 0.967 | locus YJL157C, strain FAR1, hits give low values 0.975 | locus YJR016C, strain ILV3, hits give low values 0.997 | locus YJR066W, strain TOR1 (second series), hits give low values 0.943 | locus YJR066W, strain TOR1, hits give low values 0.911 | locus YKL048C, strain ELM1, hits give low values 0.986 | locus YKL067W, strain YNK1, hits give low values 0.974 | locus YKL101W, strain HSL1, hits give low values 1 | locus YKL193C, strain SDS22, hits give low values 0.998 | locus YKL203C, strain TOR2, hits give low values 1.03 | locus YLR113W, strain HOG1, hits give low values 0.91 | locus YLR133W, strain CKI1, hits give low values 0.97 | locus YLR403W, strain SFP1, hits give low values 0.966 | locus YML070W, strain DAK1, hits give low values 0.956 | locus YMR001C, strain CDC5, hits give low values 0.987 | locus YMR205C, strain PFK2 (second series), hits give low values 0.988 | locus YMR277W, strain FCP1, hits give low values 0.996 | locus YNL006W, strain LST8, hits give low values 0.999 | locus YNL020C, strain ARK1, hits give low values 0.99 | locus YNL161W, strain CBK1, hits give low values 0.999 | locus YNL183C, strain NPR1, hits give low values 0.942 | locus YNL207W, strain RIO2, hits give low values 0.996 | locus YNL222W, strain SSU72, hits give low values 0.999 | locus YNL307C, strain MCK1 (second series), hits give low values 0.969 | locus YOL078W, strain AVO1, hits give low values 1 | locus YOL136C, strain PFK27, hits give low values 0.947 | locus YOR061W, strain CKA2, hits give low values 0.995 | locus YOR119C, strain RIO1, hits give low values 1.01 | locus YOR231W, strain MKK1, hits give low values 0.984 | locus YOR329C, strain SCD5, hits give low values 0.995 | locus YPL031C, strain PHO85, hits give low values 0.999 | locus YPL153C, strain RAD53, hits give low values 0.989 | locus YPL204W, strain HRR25, hits give low values 0.985 | locus YPL209C, strain IPL1, hits give low values 0.996 | locus YPL256C, strain CLN2, hits give low values 0.9 | locus YPR025C, strain CCL1, hits give low values 0.997 | locus YPR106W, strain ISR1, hits give low values 0.99 | locus YPR111W, strain DBF20, hits give low values 0.99 | strain NNK1, hits give low values 0.992 | strain TSCII, hits give low values 0.998
